66 compounds from PubChem BioAssay AID686979 (National Center for Advancing Translational Sciences (NCATS), 2013) can be followed below.

Among all 420,000 compounds or so, about 50,000 (12%) were called active. About 26% were inconclusive and are not listed. The call rests on the fitted dose curve; in most records, active means well fitted inhibition curve with a large enough effect; inconclusive means small, poorly fitted or top-dose-only effect; inactive means flat fitted curve, though single readings scatter. Shown is part of a subset that was picked to be rich in actives. A call without a number means that no potency is given here.
Potency means the concentration at half of the fitted maximal effect.

The nature of the test: qHTS for Inhibitors of human tyrosyl-DNA phosphodiesterase 1 (TDP1): qHTS in cells in presence of CPT. Further: nearly all actives have a fitted effect of over 55% in size. The note with it: chicken DT40 Tdp1-/-;hTDP1 cells + 20 nM CPT, ATP luminescence, 48 h; series mostly up to 46.2 µM. Summed up:
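Chicken DT40 Tdp1-/- cells stably complemented with human TDP1 were seeded at 400 cells/well in medium containing 20 nM camptothecin, exposed to pin-transferred compounds, and grown at 37 °C for at least 48 hr. Viability was read as ATP luminescence.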
As to `COCCN1C(=O)C(=O)/C(=C(/O)c2ccc(S(=O)(=O)N3CCOCC3)cc2)C1c1ccc(O)c(OC)c1` (stereo unspecified), the Potency result was “inactive”. With `CC(=O)c1ccc(Nc2nc(C(N)c3ccccc3Cl)cs2)cc1` (stereo unspecified) the figure was 14.6 µM (active); with `NS(=O)(=O)c1ccc(Nc2nc(-c3ccccc3)cs2)cc1`, “inactive”; with `COc1ccc(S(=O)(=O)N2CCCCCC2)cc1NC(=O)Cc1ccc(OC)c(OC)c1`, “inactive”. With `Cc1ccccc1NC(=S)Nc1cccc([N+](=O)[O-])c1`, the Potency result is “inactive”.

Turning to `C[C@H]1CN([C@@H](C)CO)S(=O)(=O)c2ccc(-c3cccc(F)c3)cc2O[C@@H]1CN(C)C`, the Potency entry was “inactive”. With `Cc1ccsc1C(=O)NNC(=O)COc1ccc(Br)cc1` the entry was “inactive”; with `CCc1ccc(S(=O)(=O)c2nnn3c2nc(NCc2ccccc2OC)c2cc(Cl)ccc23)cc1`, “inactive”; with `CCCc1cc(=O)n2[nH]c(C)c(-c3ccc(Cl)cc3)c2n1`, 20.6 µM (active). As to `Nc1ccccc1/C=N\N=C/c1ccccc1N`, the Potency result was “inactive”. With `Cc1cccc(NC(=O)C2CCN(S(=O)(=O)c3cccc4cccnc34)CC2)c1` the entry was “inactive”; with `CC(OC(=O)c1cc2ccccc2o1)C(=O)Nc1ccc(N2CCOCC2)cc1` (stereo unspecified), “inactive”. With `COc1ccc2[nH]c3c(c2c1)CCN1C(=O)C(CC(=O)NCCCN(C)C)C[C@H](C(=O)N2CCOCC2)[C@@]31CCC1CCCC1` (stereo partly specified) the entry was “inactive”. Under `COc1ccc(NS(=O)(=O)c2ccc(N3CCOCC3)c(NC(=O)/C=C/C(=O)O)c2)cc1` stands “inactive”.

For the compound `COc1ccc(Cn2nnc3c(=O)[nH]c(C4CCN(C(=O)c5ccccc5Cl)CC4)nc32)cc1`, the Potency entry is “inactive”. `COc1ccc(/C=N/S(=O)(=O)c2ccccc2)cc1OC`: the Potency result was “inactive”. As to `CC1CN(Cc2ccco2)C(=S)N(c2ccccc2)C1=O` (stereo unspecified), the Potency entry was “inactive”. Take `CCN(CC)CCCSc1nc2ccccc2s1`: the Potency result was “inactive”. With `COc1ccc(C)cc1N(C)C(=O)c1c(C)oc2ncnc(N3CCOCC3)c12` the entry was “inactive”; with `CCCCCc1ccc(-c2cn(Cc3ccc4ccccc4c3)nn2)cc1`, “inactive”. With `COc1ccc(C(=O)CC(=O)c2ccc(C)cc2)c(O)c1` the figure was 4.61 µM (active). For `CNc1nc(-c2ccccc2)cc(-c2ccccc2)n1`, the Potency result is “inactive”. With `O=[N+]([O-])c1ccc(N2CCN(S(=O)(=O)c3ccccc3)CC2)cc1N1CCc2ccccc2C1` the entry was “inactive”; with `O=[N+]([O-])c1ccc(COc2ccccc2CN2CCOCC2)cc1`, 23.1 µM (active). Under `Cc1cc(-c2n[nH]c(=S)n2/N=C/c2ccco2)n[nH]1` stands “inactive”; under `COc1ccc2sc(-c3ccc(N(C)C)cc3)c(-c3ccc4cc[nH]c4c3)c2c1`, “inactive”. Under `Cc1ccc(S(=O)(=O)N2[C@@H](c3ccccc3F)C(C(=O)O)=CC[C@H]2c2ccc(Cl)cc2)cc1` stands “inactive”.

With `Cc1nc(COc2cc3oc(=O)cc(C)c3cc2Cl)cs1`, the Potency entry is “inactive”. With `Cc1cccc(NC(=S)NCc2ccc3[nH]c4c(c3c2)CCCC4)c1` the figure was 23.1 µM (active); with `COc1ccc(C(=O)Nc2ccnn2C2CCN(Cc3ccncc3)CC2)cc1`, “inactive”; with `COCCNC(=O)c1ccccc1NS(=O)(=O)c1ccc(C)c([N+](=O)[O-])c1`, “inactive”.

Take `Cc1ccc(NS(=O)(=O)c2ccc(C(C)(C)C)cc2)cn1`: the Potency result was “inactive”. For `COc1ccccc1OCC(=O)Nc1nnc2n1CCS2`, the Potency entry was “inactive”.

For `O=C1OC(Cc2ccccc2)C(c2ccccc2)C1=O` (stereo unspecified), the Potency entry is “inactive”.

Consider `Cc1cc(C)cc(NS(=O)(=O)c2ccc(Oc3ncc(C(F)(F)F)cc3Cl)cc2)c1`, for which the Potency is 23.1 µM (active). Under `O=C(NCc1cccc(Cl)c1)C1CCN(c2nnc(N3CCCC3=O)s2)CC1` stands “inactive”; under `CCC(C(=O)NC(C)(C)C)n1c(-c2ccccc2)nc2ccccc21` (stereo unspecified), 20.6 µM (active). Under `CCCCNC(=O)C(=O)c1ccccc1NC(C)=O` stands “inactive”.

Turning to `Cc1ccc(C)c(S(=O)(=O)N2CCN(c3ncnc4sccc34)CC2)c1`, the Potency was 11.6 µM (active). As to `CCCC(=O)Nc1nnc(-c2ccccc2)o1`, the Potency entry was “inactive”.

For `Cc1[nH]n(-c2ccccc2)c(=O)c1/C=N/NC(=O)c1ccoc1C`, the Potency is 1.46 µM (active). With `CCC1=Nc2cc(C(=O)NCCCOC(C)C)ccc2Sc2ccc(C)cc21` the figure was 0.92 µM (active). Take `CCC(=O)Nc1ccc2nn(-c3ccc(F)cc3)nc2c1`: the Potency entry was “inactive”.

For `CC(=O)Nc1ccc(OCC(O)CN2CCN(c3ccccc3Cl)CC2)cc1` (stereo unspecified), the Potency result is “inactive”. `CC(C)=CCN1CCN(Cc2ccc(Oc3ncccn3)cc2)CC1CCO` (stereo unspecified): the Potency result was “inactive”. For the compound `COc1cccc(CNc2nc(NCc3ccccc3OC)nc3ccsc23)c1`, the Potency is 9.2 µM (active). With `Cn1ccnc1-c1nnn(-c2ccc(F)cc2)n1` the entry was “inactive”; with `CC(=O)Nc1cc(-c2ccccc2F)cn2c(-c3cccc(C(F)(F)F)c3)cnc12`, “inactive”; with `CC1CCCCC1NC(=O)c1cn(C)c2ccc(S(=O)(=O)N3CCOCC3)cc2c1=O` (stereo unspecified), “inactive”. As to `COc1c(Br)cc2c(C)c(C(=O)N3CCOCC3)oc2c1Br`, the Potency is 20.6 µM (active). With `c1cncc(-c2nnc3n2C2(CCCCC2)Cc2ccccc2-3)c1` the entry was “inactive”; with `Oc1ccc(Cl)c2c1CCC2`, “inactive”; with `Cc1cc(=O)oc2c3c(cc(OCC(=O)NCCC(=O)N[C@@H](C)C(=O)O)c12)OC(C)(C)CC3`, “inactive”. With `O=C(CCCn1c(SCC(=O)c2ccccc2)nc2ccccc2c1=O)NCC1CCCO1` (stereo unspecified) the figure was 16.4 µM (active); with `CC(C)(C)N(CC#CCC(O)(c1ccccc1)C1CCCC1)CCO` (stereo unspecified), “inactive”; with `CCC1CCC2(CC1)NC(=O)N(CC(=O)Nc1ccc(OC)cc1)C2=O` (stereo unspecified), “inactive”. With `CCN(CC(=O)NCc1ccc(Cl)cc1)C(=O)c1c(C)noc1C` the entry was “inactive”; with `OC(CNC1CCCC1)COc1ccc(F)cc1` (stereo unspecified), “inactive”. With `O=C(CC(c1cccs1)N1Cc2ccccc2C1=O)Nc1ccc(F)cc1F` (stereo unspecified), the Potency is 20.6 µM (active). Consider `O=C(c1ccncc1)N1CCN(S(=O)(=O)c2cccc([N+](=O)[O-])c2)CC1`, for which the Potency entry is “inactive”. Under `Cc1nn(Cc2ccccc2)c(C)c1C(=O)NCCCN1CCCC1=O` stands “inactive”; under `CSCCC(NS(=O)(=O)c1ccc2c(c1)oc(=O)n2C)C(=O)NCc1ccccc1` (stereo unspecified), “inactive”; under `CCCC(=O)n1nc(NCc2ccc(OC)cc2)nc1NCc1ccc(OC)cc1`, “inactive”. In the case of `Cc1ccc(NC(=O)c2cc([N+](=O)[O-])ccc2Cl)c(O)c1`, the Potency entry is “inactive”. Under `C/C(=N\Nc1ccc(S(N)(=O)=O)cc1[N+](=O)[O-])c1cccs1` stands “inactive”. Under `O=C(C1CCN(Cc2ccc(Cl)cc2)CC1)N1CCN(Cc2ccc3c(c2)OCO3)CC1` stands 23.1 µM (active).
